Laboratory results published in PubChem BioAssay (Tox21).
Records with an inconclusive call do not appear. Active and inactive are the calls of the source. Unless noted, the call rests on the fitted dose curve.

How the values were obtained:
[1] = qHTS assay to identify small molecule antagonists of the estrogen receptor beta (ER-beta) signaling pathway - cell viability counter screen (AID 1259382; active means well fitted curve in the direction sought with a large enough effect in the repeat runs; an effect the other way counts as inactive or inconclusive;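 further: HEK293T cells carrying ER-beta-UAS-bla reporter stimulated with estradiol; series mostly up to about 92 µM; nearly all actives have a fitted effect of over 55% in size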)
Procedure, shortened: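 Tox21 10K library tested in qHTS format on ER-beta-bla HEK293T cells stimulated with 1nM E2; 16 hr treatment at 37C. Same-well CellTiter-Glo luminescence served as the cell viability measure.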

[2] = target: Estrogen receptor (Homo sapiens) (UniProt P03372); experiment: qHTS assay to identify small molecule agonists of the estrogen receptor alpha (ER-alpha) signaling pathway in the presence of an antagonist (AID 1259383); further: top concentration of the series differs between compounds; nearly all actives have a fitted effect of over 15% in size
Chain of Estrogen receptor (Homo sapiens) (P03372 whole entry, looked up): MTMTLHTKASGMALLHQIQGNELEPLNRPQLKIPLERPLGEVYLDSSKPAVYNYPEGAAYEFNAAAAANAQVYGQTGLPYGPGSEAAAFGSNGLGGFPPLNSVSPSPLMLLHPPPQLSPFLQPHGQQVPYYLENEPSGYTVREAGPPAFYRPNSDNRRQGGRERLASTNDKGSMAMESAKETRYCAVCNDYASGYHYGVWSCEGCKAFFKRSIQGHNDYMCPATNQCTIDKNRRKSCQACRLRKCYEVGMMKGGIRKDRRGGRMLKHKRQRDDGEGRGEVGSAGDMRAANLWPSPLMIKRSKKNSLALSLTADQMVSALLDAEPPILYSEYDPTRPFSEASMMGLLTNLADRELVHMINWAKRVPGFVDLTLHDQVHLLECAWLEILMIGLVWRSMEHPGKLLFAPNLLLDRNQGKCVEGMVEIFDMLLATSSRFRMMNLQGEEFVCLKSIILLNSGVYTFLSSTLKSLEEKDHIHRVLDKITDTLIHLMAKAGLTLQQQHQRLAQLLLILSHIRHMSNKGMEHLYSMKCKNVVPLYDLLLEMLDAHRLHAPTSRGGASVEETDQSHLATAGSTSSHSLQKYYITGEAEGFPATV
Procedure, shortened: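 In VM7Luc4E2 cells, 4,000 per well, compounds at 15 concentrations were co-incubated 22hr at 37C with 10.0nM final ICI-182,780. Luminescence from the stably transfected 4×ERE-luciferase reporter was recorded 30min after ONE-Glo addition.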

[3] = qHTS assay to identify small molecule agonists or antagonists of the thyroid stimulating hormone receptor (TSHR) signaling pathway - wild type cell line counter screen (AID 1259384)
Procedure, shortened: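 Counter screen in untransfected Hek293: compounds (15-point titration, triplicate) plus phosphodiesterase inhibitor Ro20-1724 added after 18 h plating; 30 min RT. Intracellular cAMP via competitive d2/cryptate immunoassay, 1 h incubation.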

[4] = target: Thyrotropin receptor (Homo sapiens) (UniProt P16473); experiment: qHTS assay to identify small molecule antagonists of the thyroid stimulating hormone receptor (TSHR) signaling pathway (AID 1259385); further: nearly all actives have a fitted effect of over 20% in size
Chain of Thyrotropin receptor (Homo sapiens) (P16473 whole entry, looked up): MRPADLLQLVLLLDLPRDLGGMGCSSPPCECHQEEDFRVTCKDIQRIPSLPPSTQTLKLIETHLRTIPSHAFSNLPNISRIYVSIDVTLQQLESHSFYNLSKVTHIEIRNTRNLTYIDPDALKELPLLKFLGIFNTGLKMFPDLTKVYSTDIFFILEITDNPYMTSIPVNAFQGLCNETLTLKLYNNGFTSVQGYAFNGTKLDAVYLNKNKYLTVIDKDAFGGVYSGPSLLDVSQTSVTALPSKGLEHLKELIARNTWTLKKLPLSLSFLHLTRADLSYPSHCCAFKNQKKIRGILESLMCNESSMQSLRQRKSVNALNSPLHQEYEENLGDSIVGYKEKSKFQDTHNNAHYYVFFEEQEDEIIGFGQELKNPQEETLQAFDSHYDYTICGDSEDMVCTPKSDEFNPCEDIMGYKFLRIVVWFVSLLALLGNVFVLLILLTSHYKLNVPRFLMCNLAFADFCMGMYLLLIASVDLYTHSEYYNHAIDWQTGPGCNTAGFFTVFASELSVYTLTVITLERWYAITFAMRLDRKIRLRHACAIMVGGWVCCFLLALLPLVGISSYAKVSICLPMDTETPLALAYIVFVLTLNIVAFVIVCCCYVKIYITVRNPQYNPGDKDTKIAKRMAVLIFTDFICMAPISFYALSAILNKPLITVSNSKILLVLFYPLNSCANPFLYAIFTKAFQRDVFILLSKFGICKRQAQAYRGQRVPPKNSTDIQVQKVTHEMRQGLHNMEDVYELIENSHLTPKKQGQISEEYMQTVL
Procedure, shortened: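 Antagonist mode: compound-treated TSHR-expressing HEK293 cells were stimulated with 1.5 ng/mL TSH (final) in presence of Ro20-1724 for 30 min at RT. HTRF cAMP detection after 1 h; each compound tested at 15 concentrations, triplicate.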

[5] = qHTS assay to identify small molecule agonists of the estrogen receptor alpha (ER-alpha) signaling pathway in the presence of an antagonist - cell viability counter screen (AID 1259386; active means well fitted curve in the direction sought with a large enough effect in the repeat runs; an effect the other way counts as inactive or inconclusive;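 further: series mostly up to about 92 µM; cells exposed to compounds for 22 h at 37 °C before the viability read; nearly all actives have a fitted effect of over 30% in size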)
Procedure, shortened: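 Fluorescent CellTiter-Fluor viability signal from VM7Luc4E2 cells, with the reagent added during the final hour of a 22hr compound exposure at 37C in the presence of 10.0nM ICI-182,780.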

[6] = target: Progesterone receptor (Homo sapiens) (UniProt P06401); experiment: qHTS assay to identify small molecule agonists of the progesterone receptor (PR) signaling pathway (AID 1346784); further: nearly all actives have a fitted effect of over 30% in size
Chain of Progesterone receptor (Homo sapiens) (P06401 whole entry, looked up): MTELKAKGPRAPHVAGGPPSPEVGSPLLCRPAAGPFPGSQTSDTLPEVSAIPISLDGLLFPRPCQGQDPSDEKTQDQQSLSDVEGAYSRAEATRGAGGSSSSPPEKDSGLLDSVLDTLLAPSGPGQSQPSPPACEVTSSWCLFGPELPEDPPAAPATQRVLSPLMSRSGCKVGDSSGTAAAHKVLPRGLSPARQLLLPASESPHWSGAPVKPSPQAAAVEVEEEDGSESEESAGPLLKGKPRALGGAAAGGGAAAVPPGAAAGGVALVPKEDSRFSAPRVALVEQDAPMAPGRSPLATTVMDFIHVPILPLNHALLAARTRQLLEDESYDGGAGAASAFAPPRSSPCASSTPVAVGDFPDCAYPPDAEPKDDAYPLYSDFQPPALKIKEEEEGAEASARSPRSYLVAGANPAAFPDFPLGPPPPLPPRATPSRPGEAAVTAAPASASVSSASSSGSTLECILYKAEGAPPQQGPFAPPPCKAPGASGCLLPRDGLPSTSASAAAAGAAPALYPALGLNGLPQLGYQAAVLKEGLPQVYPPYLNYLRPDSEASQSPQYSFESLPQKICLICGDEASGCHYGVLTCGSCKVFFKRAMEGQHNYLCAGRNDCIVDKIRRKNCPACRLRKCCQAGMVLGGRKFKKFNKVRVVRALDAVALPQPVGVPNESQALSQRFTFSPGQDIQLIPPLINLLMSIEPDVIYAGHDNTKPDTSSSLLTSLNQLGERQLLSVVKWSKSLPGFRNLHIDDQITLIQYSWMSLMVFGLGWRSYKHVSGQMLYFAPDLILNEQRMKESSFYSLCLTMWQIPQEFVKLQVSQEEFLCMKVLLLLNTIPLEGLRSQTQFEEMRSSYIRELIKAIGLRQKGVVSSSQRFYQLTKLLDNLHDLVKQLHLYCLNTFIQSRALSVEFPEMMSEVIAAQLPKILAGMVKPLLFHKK
Procedure, shortened: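 HEK 293T PR-UAS-bla reporter cells, 2% charcoal-stripped FBS; 6 hr settle at 37C/5% CO2, compound (DMSO) 16 hr, LiveBLAzer B/G FRET substrate 2 hr RT, fluorescence intensity read.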

[7] = qHTS assay to identify small molecule antagonists of the progesterone receptor (PR) signaling pathway - cell viability counter screen (AID 1346798; active means well fitted curve in the direction sought with a large enough effect in the repeat runs; an effect the other way counts as inactive or inconclusive; further: series mostly up to about 92 µM; nearly all actives have a fitted effect of over 50% in size)
Procedure, shortened: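 Luminescence readout (CellTiter-Glo, 30 min, RT) of viability in PR-UAS-bla HEK293T cells exposed to compound and R5020 agonist for 16 hr at 37C, 5% CO2; run in the same wells as the beta-lactamase reporter read.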

[8] = qHTS assay to identify small molecule agonists of the progesterone receptor (PR) signaling pathway - cell viability counter screen (AID 1346799); further: nearly all actives have a fitted effect of over 45% in size
Procedure, shortened: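 HEK293T PR-UAS-bla, 3,000 cells/well, 2% charcoal-stripped FBS; 6 h settle, compound 16 h at 37C/5% CO2; LiveBLAzer 2 h RT, then CellTiter-Glo 30 min RT, luminescence read.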

[9] = target: Progesterone receptor (Homo sapiens) (UniProt P06401); experiment: qHTS assay to identify small molecule antagonists of the progesterone receptor (PR) signaling pathway (AID 1346795; active means well fitted inhibition curve with a large enough effect in the signal ratio in the repeat runs, not every such curve was filed as active; the % refers to the signal ratio)
Procedure, shortened: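 Beta-lactamase reporter, HEK293T PR-UAS-bla line; 2% charcoal-stripped FBS; 6 hr pre-incubation, 37C/5% CO2. Compound + R5020 1 nM final, 16 hr. LiveBLAzer B/G FRET substrate, 2 hr RT; fluorescence intensity read.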

Measured: Potency

CC(=O)OCC(=O)Nc1cc(C#N)cc(NC(=O)COC(C)=O)c1Cl
inactive: [1] | [2] | [3] | [4] | [5] | [6] | [7] | [8]

CCCCCc1cccc(=O)o1
inactive: [1] | [2] | [3] | [4] | [5] | [6] | [7] | [8]

CCC/C=C(\C=O)CC
inactive: [1] | [2] | [3] | [4] | [5] | [9] | [7] | [8]

CC1CC(=O)CC(C)(C)C1 (stereo not given)
inactive: [1] | [2] | [3] | [4] | [5] | [6] | [7] | [8]

NCCOCCN
inactive: [1] | [2] | [3] | [4] | [5] | [6] | [9] | [8]

c1ccc(-c2nn[nH]n2)cc1
inactive: [1] | [2] | [3] | [4] | [5] | [6] | [7] | [8]

COC(=O)/C=C\C(=O)O
inactive: [1] | [2] | [3] | [4] | [5] | [6] | [7] | [8]

CC(=O)CCC1=C(C)CCCC1(C)C
inactive: [1] | [2] | [3] | [4] | [5] | [6] | [7] | [8]

N#Cc1ccccc1O
inactive: [1] | [2] | [3] | [4] | [5] | [6] | [7] | [8]

CC1=C(C(=O)O)N2C(=O)[C@@H](NC(=O)[C@H](N)C3=CCC=CC3)[C@H]2SC1
inactive: [1] | [2] | [3] | [4] | [5] | [6] | [7] | [8]

O=C(CCCCC(=O)Nc1c(I)cc(I)c(C(=O)O)c1I)Nc1c(I)cc(I)c(C(=O)O)c1I
inactive: [1] | [2] | [3] | [4] | [5] | [9] | [8]

CO/N=C(/C(=O)N[C@@H]1C(=O)N2C(C(=O)[O-])=C(C[n+]3ccn4ncccc43)CS[C@H]12)c1nsc(N)n1
inactive: [1] | [2] | [3] | [4] | [5] | [6] | [7] | [8]

O=C[O][Al]([O]C=O)[O]C=O
inactive: [1] | [2] | [3] | [4] | [5] | [9] | [7] | [8]

C=CCSSCCC
inactive: [1] | [2] | [3] | [4] | [5] | [7]

CC(C)Nc1ccccc1
inactive: [1] | [2] | [3] | [4] | [5] | [9] | [7] | [8]

O=C(O)[C@H](O)c1ccccc1
inactive: [1] | [2] | [3] | [4] | [5] | [9] | [7] | [8]

CC(C)Cn1cnc2c1c(=O)n(C)c(=O)n2C
inactive: [1] | [2] | [3] | [4] | [5] | [9] | [7]

C[C@@H](O)C(=O)O
inactive: [1] | [2] | [3] | [4] | [5] | [9] | [7]

COP(=O)(O)OP(=O)(O)OC
inactive: [1] | [2] | [3] | [4] | [5] | [6] | [7] | [8]

CCCCOC(=O)[C@H](C)O
inactive: [1] | [2] | [3] | [4] | [5] | [6] | [9] | [8]

CC(C)OC(=O)OCOP(=O)(CO[C@H](C)Cn1cnc2c(N)ncnc21)OCOC(=O)OC(C)C
inactive: [1] | [2] | [3] | [4] | [5] | [6] | [7]

CCCCCCCCCCOC(C)=O
inactive: [1] | [2] | [3] | [4] | [5] | [9] | [7] | [8]

C[C@]12CCC(=O)C=C1CC[C@H]1[C@@H]3CC[C@](O)(C(=O)CO)[C@@]3(C)C[C@H](O)[C@@]12F
inactive: [1] | [2] | [3] | [4] | [5] | [9] | [7]

CCc1occc(=O)c1O
inactive: [1] | [2] | [3] | [4] | [5] | [9] | [7] | [8]

C=C(C)c1cccc(C(C)(C)N=C=O)c1
inactive: [1] | [2] | [3] | [4] | [5] | [6] | [7] | [8]

O=C1CCC(=O)N1Cl
inactive: [1] | [2] | [3] | [4] | [5] | [9] | [7]
